CYP2C9 inh = blockers of cytochrome P450 2C9 activity – biochemical, luminescence, ADME assay, primary screen. CYP2C9 Supersomes, luciferin-H conversion. inhibition, % at 5 µM. 20% of 96,000 active. AID 777, 2007;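 active means blocking of liver enzyme CYP2C9 beyond about 50% at 5 µM, limit read from the data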
CD11b adhes inh = inhibitors of CD11b/CD18 adhesion to fibrinogen, primary screen, K562 cells, luminescence; Integrin beta-2 (Homo sapiens) + Integrin alpha-M (Homo sapiens), P05107+P11215; ATPlite luminescence; Mn2+ added to activate the integrin; inhibition, % at 10 µM; 0.54% of 93,000 active; AID 1497, 2009;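 active means primary inhibition of 50% or more at 10 µM, then 40% or more on retest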
Target sequence (P05107 whole entry, looked up, other chains not shown): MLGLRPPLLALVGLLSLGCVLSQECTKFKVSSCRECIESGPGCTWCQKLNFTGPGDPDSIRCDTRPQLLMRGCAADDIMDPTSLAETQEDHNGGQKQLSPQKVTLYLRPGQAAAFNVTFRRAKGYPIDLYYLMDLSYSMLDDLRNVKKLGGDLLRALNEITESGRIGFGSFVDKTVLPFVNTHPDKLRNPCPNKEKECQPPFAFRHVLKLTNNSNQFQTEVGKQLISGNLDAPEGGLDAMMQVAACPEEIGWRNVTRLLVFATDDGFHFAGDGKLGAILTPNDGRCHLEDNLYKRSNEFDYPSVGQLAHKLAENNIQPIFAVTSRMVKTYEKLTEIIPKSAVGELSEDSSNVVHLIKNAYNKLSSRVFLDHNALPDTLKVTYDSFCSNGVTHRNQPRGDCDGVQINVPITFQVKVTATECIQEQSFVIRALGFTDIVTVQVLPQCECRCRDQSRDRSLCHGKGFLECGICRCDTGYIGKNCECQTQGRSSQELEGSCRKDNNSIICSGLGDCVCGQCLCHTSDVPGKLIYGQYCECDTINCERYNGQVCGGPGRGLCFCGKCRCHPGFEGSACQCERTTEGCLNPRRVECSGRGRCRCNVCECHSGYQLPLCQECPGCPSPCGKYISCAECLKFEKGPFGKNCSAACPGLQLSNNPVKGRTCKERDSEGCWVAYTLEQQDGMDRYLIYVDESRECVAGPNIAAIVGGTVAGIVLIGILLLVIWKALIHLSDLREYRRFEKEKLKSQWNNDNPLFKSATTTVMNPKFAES
CYP2C19 activ = human CYP2C19 activators, primary screen, biochemical, luminescence; Cytochrome P450 2C19 (Homo sapiens), P33261; activation factor at 5 µM; 96,000 tested, under 10 active; recombinant CYP2C19, luciferin-H EGE luminescence; stronger effect = higher value; 0 = fully inhibited enzyme, 1 = untreated enzyme; AID 1025, 2008;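 active means activation factor of at least 2 at 5 µM in the primary screen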
CYP2C9 act = human CYP2C9 activators, primary screen, biochemical, luminescence. recombinant CYP2C9, luciferin-H conversion; stronger effect = higher value; factor 1 = untreated enzyme, 0 = blocked. activation factor at 5 µM. 1.4% of 96,000 active. AID 1024, 2008;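 active means activation factor of 2 or more for CYP2C9 at a 5 µM dose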
CYP2C19 inh = blockers of cytochrome P450 2C19 activity – biochemical, luminescence, ADME assay, primary screen. CYP2C19 Supersomes, luciferin-H EGE luminescence, 30 min. P33261. inhibition, % at 5 µM. 21% of 96,000 active. AID 778, 2007;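 active means CYP2C19 inhibition above a set limit at 5 µM in the primary screen, cut at about 50% in these data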
CD11b adhes enh = enhancers of CD11b/CD18 adhesion to fibrinogen, primary screen, K562 cells, luminescence; Integrin beta-2 (Homo sapiens) + Integrin alpha-M (Homo sapiens), P05107+P11215; ATPlite luminescence; activation, % at 10 µM; 0.07% of 93,000 active; AID 1499, 2009;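 active means 10 µM primary screen giving 50% or more activity, confirmed by 40% or more on retest at that dose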
Each line names hits and unclear results; the compound was inactive in the other large screens. Shown are actives, neighbours in structure and some others; about 28% of the full set was active somewhere.

COc1ccc(CC(=O)NNc2ncnc3c2cnn3-c2ccc(C)cc2)cc1OC	none (no result: CYP2C9 inh, CYP2C19 activ, CYP2C9 act, CYP2C19 inh)
CCC(C)(C)c1nnc(NC(=O)c2ccc([N+](=O)[O-])cc2)s1	none
Cc1ccc(-c2c(C#N)c(N)nc3c2CCCCC3)o1	CYP2C9 inh 50.4, CYP2C19 inh 53.1
O=C(NCC(c1cccs1)N1CCOCC1)c1ccccc1NS(=O)(=O)c1cc([N+](=O)[O-])ccc1Cl (centres undefined)	CD11b adhes inh 85 (no result: CYP2C9 inh, CYP2C19 activ, CYP2C9 act, CYP2C19 inh)
CCN(CC(=O)Nc1cc(Cl)ccc1C)c1ncnc2sc(C)c(C)c12	none (no result: CYP2C9 inh, CYP2C19 activ, CYP2C9 act, CYP2C19 inh)
O=C(c1cccc2ccccc12)N1CCN(c2ccc([N+](=O)[O-])c(N3CCOCC3)c2)CC1	none (no result: CYP2C9 inh, CYP2C19 activ, CYP2C9 act, CYP2C19 inh)
O=S(=O)(N1CCCCCC1)N1CCN(S(=O)(=O)N2CCCCC2)CC1	none
CCn1c(-c2cc3c(C(F)(F)F)nn(C)c3s2)n[nH]c1=S	none (no result: CD11b adhes inh, CD11b adhes enh)
C=CCn1c(-c2csc(-c3ccccc3)n2)n[nH]c1=S	none
CCSc1ccc2nnc(-c3cccc(F)c3)n2n1	none
CN(C)c1ccc(C(c2nnnn2C(C)(C)C)N2CCc3ccccc3C2)cc1 (centres undefined)	CYP2C19 inh 58.4
COc1ccc(OC)c(NC(=O)c2c(NC(=O)CNCc3ccco3)sc3c2CCC3)c1	CYP2C9 inh 65
CCOCCCNC(=O)C1CCN(S(=O)(=O)N2CC(C)CC(C)C2)CC1 (centres undefined)	none (no result: CD11b adhes inh, CD11b adhes enh)
Clc1ccc(CSCCc2ccncc2)cc1	CYP2C9 inh 100, CYP2C19 inh 100
Cc1ccc(SCCC(=O)NCCSCc2ccccc2C)cc1	CYP2C9 inh 80.9
COC(=O)C1=C(N)OC2=C(C(=O)CC(C)(C)C2)C1c1ccoc1 (centres undefined)	CYP2C9 inh 55
O=C(NCc1cccnc1)c1ccccc1[N+](=O)[O-]	none (no result: CYP2C9 inh, CYP2C19 activ, CYP2C9 act, CYP2C19 inh)
O=C(CCS(=O)(=O)c1ccc(Br)s1)NCc1ccccc1	CYP2C19 inh 60
COc1ccc(C2CC(c3cccc(C)c3)n3nc(N)nc3N2)cc1 (centres undefined)	none
CCOC(=O)c1sc(C)c2c1NC(c1ccc(Cl)cc1)NC2=O (centres undefined)	CYP2C9 inh 53
CCOC(=O)c1cc(-c2nnc(-c3ccc(Oc4ccccc4)cc3)o2)c(C)nc1C	CYP2C9 inh 63
Cc1cc2ccccc2n1CCNC(=O)C(C)C	CYP2C19 inh 50
C=CCn1c(-c2cc(Cl)ccc2OC)n[nH]c1=S	CYP2C9 inh 50.2, CYP2C19 inh 82.2
COc1cc(NC(=O)CSc2nc3ccccc3cc2Cc2ccccc2)cc(OC)c1	CYP2C9 inh 64.4, CYP2C19 inh 82.7 (no result: CD11b adhes inh, CD11b adhes enh)
COc1ccccc1N1CCN(C(=O)c2cnn3cccnc23)CC1	none
O=C(Nc1ccc(-c2noc(CCc3ccccc3)n2)cc1)c1cccnc1	CYP2C9 inh 55
Cc1cc2ccccc2n1CCNC(=O)c1ccc(S(=O)(=O)N2CCCCC2)cc1	CYP2C9 inh 90
CCCSc1nnc(-c2cnn(-c3ccccc3)c2-n2cccc2)n1C	none
CCc1ccccc1NC(=O)CN(C)C(=O)CSc1nn(-c2ccccc2)c(=S)s1	none (no result: CYP2C9 inh, CYP2C19 activ, CYP2C9 act, CYP2C19 inh)
COc1cccc(-n2nnnc2SCC(=O)NCc2ccc3c(c2)OCO3)c1	CYP2C9 inh 60, CYP2C19 inh 88
CC1(C)Cc2ccccc2-c2nnc(SCC(=O)Nc3ccc4c(c3)OCO4)n21	none
CCOC(=O)c1sc(N)c(C#N)c1COC(=O)CNC(=O)c1cc(OC)c(OC)c(OC)c1	CYP2C9 inh 64, CYP2C19 inh 53
COC(=O)CSc1cc(C(=O)c2nccn2C)c2ccccc2n1	CYP2C9 inh 52, CYP2C19 inh 82
BrC(=C\c1ccccc1)/C=N/N1CCN(c2ccccn2)CC1	none
Cc1nn(CCO)c(C)c1Oc1ccccc1O	none
CC[n+]1c(/C=C2\C=C(C)CC(C)C2)sc2ccccc21 (centres undefined)	CD11b adhes inh 59
Cc1cc(C(=O)Nc2c(C)n(C)n(-c3ccccc3)c2=O)c2ccccc2n1	none
CCCCCSc1nnc(-c2cc(Br)ccc2N)c(=O)[nH]1	CYP2C9 inh 60
CC(C)CC(=O)c1c[nH]c(C(=O)NCCCn2ccnc2)c1	CYP2C9 inh 82
COc1cc(OC)c(NC(=O)CCc2nc(-c3ccc(C)cc3)no2)cc1Cl	CYP2C9 inh 78
COc1cccc(NC(=O)C2CCCN(S(=O)(=O)c3cccc4cccnc34)C2)c1 (centres undefined)	none
COC(=O)c1c(C)cc(C)n2c1nc1ccccc12	none
CC1CCN(c2ccc(NC(=O)c3cccnc3)cc2)CC1	CYP2C9 inh 72
O=C(Cc1cccs1)NCCn1ccc2ccccc21	CYP2C19 inh 73
CCOC(=O)c1ccccc1Oc1c(F)c(F)nc(NCCO)c1F	CYP2C9 inh 51, CYP2C19 inh 62
CCOC(=O)c1c(C)n(C)c2ccc(OC)c(NC(=O)c3cccs3)c12	none
CCCCCCCCc1nnc(NC(=O)c2ccco2)s1	none
Cn1cnnc1Sc1cc(N2CCN(S(=O)(=O)c3ccc4ccccc4c3)CC2)ccc1[N+](=O)[O-]	none (no result: CYP2C9 inh, CYP2C19 activ, CYP2C9 act, CYP2C19 inh)
O=C(COc1ccc(Cl)cc1Cl)NCCCn1ccnc1	CYP2C9 inh 97, CYP2C19 inh 100
CCC(=O)NC1(C(F)(F)F)C(=O)NC(C)=C1C#N (centres undefined)	none
Cc1ccccc1C(=O)N1CCN(c2ccc([N+](=O)[O-])c(N3CCOCC3)c2)CC1	CYP2C9 inh 59, CYP2C19 inh 55 (no result: CD11b adhes inh, CD11b adhes enh)
COc1cc(SC)ccc1C(=O)NCC1CCCO1 (centres undefined)	CYP2C19 inh 60
N/C(=N\OC(=O)CCCCCN1C(=O)c2ccccc2C1=O)c1ccccc1	none
CCN1CCN(C(=O)c2cc3cc4cc(OC)ccc4nc3s2)CC1	none
COc1cc(C2N(c3cccc(Cl)c3)C(=O)C3CCCN32)cc(OC)c1OC (centres undefined)	none
Cc1nn(C(C)C(=O)N2CCc3ccccc3C2)c(=O)c2cc3occc3n12 (centres undefined)	CYP2C19 inh 52
Cc1cc(C)cc(OCC(=O)Nc2cccc(-c3nc4ncccc4o3)c2)c1	none
Cc1[nH]nc2c1-c1nc3ccccc3nc1C(C)(C)C2	CYP2C19 inh 67.6
CN1c2cccc3cccc(c23)N(C)C1(C)C	none (no result: CD11b adhes inh, CD11b adhes enh)
CCn1cc(C(C)NC(=O)COc2ccc(Cl)cc2C)c(C)n1 (centres undefined)	CYP2C9 inh 82, CYP2C19 inh 62
CC(C)C(=O)Nc1ccc2c(c1)C(=O)N(CCC(=O)O)C2=O	none
COCCNC(=O)c1cc2c(-c3ccc(Cl)cc3)nn(C)c2s1	none
CC(Sc1nnc(Cc2cccs2)n1C1CCCCC1)C(=O)N1CCc2ccccc21 (centres undefined)	CYP2C9 inh 76, CYP2C19 inh 78
